Test results as given in PubChem BioAssay AID1159580 (chemical genetic matrix, 2015).
The whole screen tested about 5,500 compounds, of which about 2,000 (36%) were called active. Another 18% or so got no clear call; they are omitted. No stated cut-off is given here; in the data, active means normalized growth mostly below about 0.91 (no sharp cut-off); inconclusive means no clear call, values can overlap the other calls; inactive means mostly above about 0.92. Some of the results follow.

Experiment: chemical genetic growth profiling, strain panel (AID 1159580);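 further: tested at 20 µM; growth read once vehicle control cultures reached saturation at 30 °C; 1 = growth at the plate median or of vehicle wells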
Conditions: growth OD

Measured: normalized growth

C=C1C(C)C2C(Cc3ccccc3)NC(=O)C23OC(=O)/C=C/C(=O)CCCC(C)C/C=C/C3C1O (stereo unspecified)
active: S. cerevisiae deletion strains, locus YDR388W, stronger effect = lower value 0.908 | S. cerevisiae deletion strains, locus YGR229C, strain SMI1, stronger effect = lower value 0.609 | S. cerevisiae deletion strains, locus YHR030C, strain SLT2, stronger effect = lower value 0.652 | S. cerevisiae deletion strains, locus YLR262C, strain YPT6, stronger effect = lower value 0.597 | S. cerevisiae deletion strains, locus YMR307W, strain GAS1, stronger effect = lower value 0.586 | S. cerevisiae deletion strains, locus YNL298W, strain CLA4, stronger effect = lower value 0.896 | S. cerevisiae deletion strains, locus YNL307C, strain MCK1, stronger effect = lower value 0.841 | S. cerevisiae deletion strains, locus YPR163C, strain tif3, stronger effect = lower value 0.884
inactive: S. cerevisiae deletion strains, locus YAL013W, strain DEP1, stronger effect = lower value 0.981 | S. cerevisiae deletion strains, locus YBR021W, strain FUR4, stronger effect = lower value 0.956 | S. cerevisiae deletion strains, locus YBR229C, strain ROT2, stronger effect = lower value 1.01 | S. cerevisiae deletion strains, locus YCL029C, strain bik1, stronger effect = lower value 1.01 | S. cerevisiae deletion strains, locus YDL035C, strain GPR1, stronger effect = lower value 0.952 | S. cerevisiae deletion strains, locus YDL074C, strain BRE1, stronger effect = lower value 0.987 | S. cerevisiae deletion strains, locus YDL101C, strain DUN1, stronger effect = lower value 1.01 | S. cerevisiae deletion strains, locus YDL134C, strain PPH21, stronger effect = lower value 0.984 | S. cerevisiae deletion strains, locus YDL185W, strain tfp1, stronger effect = lower value 1.02 | S. cerevisiae deletion strains, locus YDL192W, strain arf1, stronger effect = lower value 0.994 | S. cerevisiae deletion strains, locus YDR101C, strain arx1, stronger effect = lower value 1 | S. cerevisiae deletion strains, locus YDR150W, strain NUM1, stronger effect = lower value 0.985 | S. cerevisiae deletion strains, locus YDR162C, strain NBP2, stronger effect = lower value 0.912 | S. cerevisiae deletion strains, locus YDR318W, strain mcm21, stronger effect = lower value 0.958 | S. cerevisiae deletion strains, locus YDR502C, strain sam2, stronger effect = lower value 0.998 | S. cerevisiae deletion strains, locus YEL061C, strain CIN8, stronger effect = lower value 1.01 | S. cerevisiae deletion strains, locus YER110C, stronger effect = lower value 1.01 | S. cerevisiae deletion strains, locus YER155C, strain BEM2, stronger effect = lower value 0.995 | S. cerevisiae deletion strains, locus YER167W, strain BCK2, stronger effect = lower value 0.974 | S. cerevisiae deletion strains, locus YGL078C, strain dbp3, stronger effect = lower value 0.99 | S. cerevisiae deletion strains, locus YGL086W, strain mad1, stronger effect = lower value 0.998 | S. cerevisiae deletion strains, locus YGL248W, strain PDE1, stronger effect = lower value 0.973 | S. cerevisiae deletion strains, locus YGR078C, strain PAC10, stronger effect = lower value 0.864 | S. cerevisiae deletion strains, locus YGR135W, strain pre9, stronger effect = lower value 0.99 | S. cerevisiae deletion strains, locus YGR252W, strain gcn5, stronger effect = lower value 0.966 | S. cerevisiae deletion strains, locus YHR079C, strain IRE1 (second series), stronger effect = lower value 1.01 | S. cerevisiae deletion strains, locus YHR094C, strain hxt1, stronger effect = lower value 1 | S. cerevisiae deletion strains, locus YHR129C, strain ARP1, stronger effect = lower value 0.972 | S. cerevisiae deletion strains, locus YHR200W, strain rpn10, stronger effect = lower value 1.01 | S. cerevisiae deletion strains, locus YIL066C, strain RNR3, stronger effect = lower value 0.988 | S. cerevisiae deletion strains, locus YIL073C, strain SPO22, stronger effect = lower value 0.815 | S. cerevisiae deletion strains, locus YIL125W, strain kgd1, stronger effect = lower value 0.99 | S. cerevisiae deletion strains, locus YIR030C, strain dcg1, stronger effect = lower value 1.01 | S. cerevisiae deletion strains, locus YJL095W, strain BCK1, stronger effect = lower value 1.01 | S. cerevisiae deletion strains, locus YJL134W, strain LCB3, stronger effect = lower value 1 | S. cerevisiae deletion strains, locus YJL168C, strain set2, stronger effect = lower value 1.01 | S. cerevisiae deletion strains, locus YJL187C, strain SWE1 (second series), stronger effect = lower value 1.01 | S. cerevisiae deletion strains, locus YJR043C, strain POL32, stronger effect = lower value 0.975 | S. cerevisiae deletion strains, locus YJR075W, strain HOC1, stronger effect = lower value 1.03 | S. cerevisiae deletion strains, locus YKL009W, strain mrt4, stronger effect = lower value 1.02 | S. cerevisiae deletion strains, locus YKL068W, stronger effect = lower value 0.993 | S. cerevisiae deletion strains, locus YKL085W, strain MDH1 (second series), stronger effect = lower value 0.977 | S. cerevisiae deletion strains, locus YKL085W, strain MDH1, stronger effect = lower value 0.977 | S. cerevisiae deletion strains, locus YKL190W, strain CNB1, stronger effect = lower value 1 | S. cerevisiae deletion strains, locus YKR001C, strain vps1, stronger effect = lower value 0.935 | S. cerevisiae deletion strains, locus YLR039C, strain RIC1, stronger effect = lower value 0.893 | S. cerevisiae deletion strains, locus YLR058C, strain SHM2, stronger effect = lower value 1.01 | S. cerevisiae deletion strains, locus YLR102C, strain apc9, stronger effect = lower value 1.01 | S. cerevisiae deletion strains, locus YLR268W, strain sec22, stronger effect = lower value 1.03 | S. cerevisiae deletion strains, locus YLR330W, strain CHS5, stronger effect = lower value 0.988 | S. cerevisiae deletion strains, locus YLR342W, strain FKS1 (second series), stronger effect = lower value 0.805 | S. cerevisiae deletion strains, locus YLR371W, strain rom2, stronger effect = lower value 1.02 | S. cerevisiae deletion strains, locus YLR418C, strain cdc73, stronger effect = lower value 0.94 | S. cerevisiae deletion strains, locus YML016C, strain PPZ1, stronger effect = lower value 1 | S. cerevisiae deletion strains, locus YML032C, strain rad52, stronger effect = lower value 1.01 | S. cerevisiae deletion strains, locus YML124C, strain tub3, stronger effect = lower value 1.01 | S. cerevisiae deletion strains, locus YMR078C, strain ctf18, stronger effect = lower value 1.01 | S. cerevisiae deletion strains, locus YMR223W, strain ubp8, stronger effect = lower value 0.986 | S. cerevisiae deletion strains, locus YMR263W, strain SAP30, stronger effect = lower value 1 | S. cerevisiae deletion strains, locus YNL067W, strain RPL9B, stronger effect = lower value 0.975 | S. cerevisiae deletion strains, locus YNL128W, strain TEP1, stronger effect = lower value 0.973 | S. cerevisiae deletion strains, locus YNL153C, strain GIM3, stronger effect = lower value 0.989 | S. cerevisiae deletion strains, locus YNL233W, strain BNI4, stronger effect = lower value 1.02 | S. cerevisiae deletion strains, locus YNL250W, strain rad50, stronger effect = lower value 1.01 | S. cerevisiae deletion strains, locus YNL271C, strain bni1, stronger effect = lower value 0.96 | S. cerevisiae deletion strains, locus YNL322C, strain KRE1, stronger effect = lower value 1.01 | S. cerevisiae deletion strains, locus YNR052C, strain pop2, stronger effect = lower value 1.01 | S. cerevisiae deletion strains, locus YOL006C, strain TOP1, stronger effect = lower value 0.79 | S. cerevisiae deletion strains, locus YOL012C, strain htz1 0.448 | S. cerevisiae deletion strains, locus YOL147C, strain pex11, stronger effect = lower value 1 | S. cerevisiae deletion strains, locus YOR061W, strain CKA2, stronger effect = lower value 0.996 | S. cerevisiae deletion strains, locus YOR069W, strain VPS5, stronger effect = lower value 1 | S. cerevisiae deletion strains, locus YOR136W, strain idh2, stronger effect = lower value 0.991 | S. cerevisiae deletion strains, locus YOR144C, strain elg1, stronger effect = lower value 1 | S. cerevisiae deletion strains, locus YOR184W, strain ser1, stronger effect = lower value 0.992 | S. cerevisiae deletion strains, locus YOR316C, strain cot1, stronger effect = lower value 1.01 | S. cerevisiae deletion strains, locus YPL055C, strain LGE1, stronger effect = lower value 0.97 | S. cerevisiae deletion strains, locus YPL241C, strain CIN2, stronger effect = lower value 1 | S. cerevisiae deletion strains, locus YPR119W, strain clb2, stronger effect = lower value 1 | S. cerevisiae deletion strains, locus YPR141C, strain kar3, stronger effect = lower value 1.01 | S. cerevisiae deletion strains, locus YPR167C, strain met16, stronger effect = lower value 1.01 | S. cerevisiae deletion strains, strain wtn01, stronger effect = lower value 0.983 | S. cerevisiae strains, strain wild type, stronger effect = lower value 0.966
